Data on 17 sequences can be found in PMC11006913.

Targets include HOXA4 (Homo sapiens, UniProt Q00056 201-287); CRX (Homo sapiens, UniProt O43186 26-111, E42D); MSX2 (Homo sapiens, UniProt P35548 130-214, R199I).
Test in all cases: PBM; 200 nM protein, PBS
Common to all, as to conditions: dsDNA, one strand shown

The target of assay [1] is T1, NKX2-6 (Homo sapiens, UniProt A6NCS4 118-204, R150C).
T1 sequence: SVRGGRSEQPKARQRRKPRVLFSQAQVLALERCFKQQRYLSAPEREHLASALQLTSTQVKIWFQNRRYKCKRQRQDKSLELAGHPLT

Assay [2] deals with NKX3-2 (Homo sapiens, UniProt P78367 192-278, P234S).
In assay [3] the target is NKX3-2 (Homo sapiens, UniProt P78367 192-278).
Assay [4] has as its target T2, NKX2-6 (Homo sapiens, UniProt A6NCS4 118-204).
T2 sequence: T1 sequence with C33R

The target of assay [5] is T3, NKX2-6 (Homo sapiens, UniProt A6NCS4 118-204, F151L).
T3 sequence: T1 sequence with C33R, F34L

Assay [6] concerns the target HOXC9 (Homo sapiens, UniProt P31274 178-260).
For assay [7], the target named is ALX3 (Homo sapiens, UniProt O95076 139-225, N203Q).
Assay [8] concerns the target ALX3 (Homo sapiens, UniProt O95076 139-225).
Assay [9] deals with ALX3 (Homo sapiens, UniProt O95076 139-225, L168Q).
Assay [10] addresses ALX3 (Homo sapiens, UniProt O95076 139-225, L168V).
The target of assay [11] is ALX3 (Homo sapiens, UniProt O95076 139-225, N203S).
In assay [12] the target is ALX1 (Homo sapiens, UniProt Q15699 118-204, L144V).
For assay [13], the target named is ALX1 (Homo sapiens, UniProt Q15699 118-204, L144R).
For assay [14], the target named is ALX1 (Homo sapiens, UniProt Q15699 118-204).
In assay [15] the target is HOXC9 (Homo sapiens, UniProt P31274 178-260, R193K).
Assay [16] has as its target HOXC9 (Homo sapiens, UniProt P31274 178-260, R222W).
For assay [17], the target named is PROP1 (Homo sapiens, UniProt O75360 56-141).
The target of assay [18] is PROP1 (Homo sapiens, UniProt O75360 56-141, R99H).
Assay [19] concerns the target PROP1 (Homo sapiens, UniProt O75360 56-141, F88S).

Numbering of substitutions follows the chain as printed.

Chain of NKX3-2 (Homo sapiens, UniProt P78367 192-278, P234S) (P78367 192-278 P234S): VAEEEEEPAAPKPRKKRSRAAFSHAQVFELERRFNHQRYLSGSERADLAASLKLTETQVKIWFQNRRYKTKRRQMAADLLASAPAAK
Chain of HOXC9 (Homo sapiens, UniProt P31274 178-260) (P31274 178-260): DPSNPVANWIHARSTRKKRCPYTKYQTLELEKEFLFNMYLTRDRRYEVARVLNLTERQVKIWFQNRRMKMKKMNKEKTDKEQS
Chain of NKX3-2 (Homo sapiens, UniProt P78367 192-278) (P78367 192-278): as the sequence (P78367 192-278 P234S) above, with S43P counted along it
Chain of ALX1 (Homo sapiens, UniProt Q15699 118-204, L144V) (Q15699 118-204 L144V): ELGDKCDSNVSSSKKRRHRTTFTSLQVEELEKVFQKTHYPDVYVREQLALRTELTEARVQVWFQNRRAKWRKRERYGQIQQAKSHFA
Chain of ALX1 (Homo sapiens, UniProt Q15699 118-204, L144R) (Q15699 118-204 L144R): as the sequence (Q15699 118-204 L144V) above, with V27R counted along it
Chain of ALX1 (Homo sapiens, UniProt Q15699 118-204) (Q15699 118-204): as the sequence (Q15699 118-204 L144V) above, with V27L counted along it
Chain of MSX2 (P35548 130-214 R199I): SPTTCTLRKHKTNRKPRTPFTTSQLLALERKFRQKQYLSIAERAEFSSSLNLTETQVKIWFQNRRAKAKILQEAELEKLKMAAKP
Chain of ALX3 (Homo sapiens, UniProt O95076 139-225, L168Q) (O95076 139-225 L168Q): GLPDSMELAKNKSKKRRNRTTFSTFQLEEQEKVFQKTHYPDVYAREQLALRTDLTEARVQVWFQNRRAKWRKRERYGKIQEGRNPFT
Chain of PROP1 (Homo sapiens, UniProt O75360 56-141, R99H) (O75360 56-141 R99H): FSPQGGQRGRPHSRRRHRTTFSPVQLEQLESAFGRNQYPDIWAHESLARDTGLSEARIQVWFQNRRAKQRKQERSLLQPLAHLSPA
Chain of CRX (O43186 26-111 E42D): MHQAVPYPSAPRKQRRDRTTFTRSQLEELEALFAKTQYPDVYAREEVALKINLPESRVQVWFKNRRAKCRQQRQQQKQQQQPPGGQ
Chain of PROP1 (Homo sapiens, UniProt O75360 56-141) (O75360 56-141): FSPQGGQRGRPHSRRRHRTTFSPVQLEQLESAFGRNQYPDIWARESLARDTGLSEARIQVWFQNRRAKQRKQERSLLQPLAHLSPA
Chain of PROP1 (Homo sapiens, UniProt O75360 56-141, F88S) (O75360 56-141 F88S): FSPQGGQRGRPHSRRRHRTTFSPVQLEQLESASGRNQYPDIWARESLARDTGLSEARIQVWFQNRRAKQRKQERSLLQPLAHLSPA
Chain of HOXA4 (Q00056 201-287): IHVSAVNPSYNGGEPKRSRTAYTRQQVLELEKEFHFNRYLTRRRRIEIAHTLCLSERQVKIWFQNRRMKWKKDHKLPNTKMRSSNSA
Chain of ALX3 (Homo sapiens, UniProt O95076 139-225, N203Q) (O95076 139-225 N203Q): as the sequence (O95076 139-225 L168Q) above, with Q30L, N65Q counted along it
Chain of ALX3 (Homo sapiens, UniProt O95076 139-225, L168V) (O95076 139-225 L168V): as the sequence (O95076 139-225 L168Q) above, with Q30V counted along it
Chain of HOXC9 (Homo sapiens, UniProt P31274 178-260, R222W) (P31274 178-260 R222W): as the sequence (P31274 178-260) above, with R45W counted along it
Chain of HOXC9 (Homo sapiens, UniProt P31274 178-260, R193K) (P31274 178-260 R193K): as the sequence (P31274 178-260) above, with R16K counted along it
Chain of ALX3 (Homo sapiens, UniProt O95076 139-225, N203S) (O95076 139-225 N203S): as the sequence (O95076 139-225 L168Q) above, with Q30L, N65S counted along it
Chain of ALX3 (Homo sapiens, UniProt O95076 139-225) (O95076 139-225): as the sequence (O95076 139-225 L168Q) above, with Q30L counted along it

With AAGTACAT, the binding signal with NKX2-6 [1] is 11.6 upbm affinity estimate (log intensity, higher = more binding, comparable within an allelic series); with NKX3-2 [2], 12.4 upbm affinity estimate (log intensity, higher = more binding, comparable within an allelic series); with NKX3-2 [3] it was 12.6 upbm affinity estimate (log intensity, higher = more binding, comparable within an allelic series).
Regarding GATAAGTA, the binding signal with NKX2-6 [1] is 11.6 upbm affinity estimate (log intensity, higher = more binding, comparable within an allelic series); with NKX2-6 [4] it was 13.3 upbm affinity estimate (log intensity, higher = more binding, comparable within an allelic series); with NKX2-6 [5] it was 10.6 upbm affinity estimate (log intensity, higher = more binding, comparable within an allelic series).
Regarding ATGAGAAT, the binding signal is 10.8 upbm affinity estimate (log intensity, higher = more binding, comparable within an allelic series) with HOXC9 [6] and 11.2 upbm affinity estimate (log intensity, higher = more binding, comparable within an allelic series) with HOXA4.
In the case of GGGGGCGA, the binding signal in the assay with NKX2-6 [1] is 9.39 upbm affinity estimate (log intensity, higher = more binding, comparable within an allelic series); with ALX3 [7], 7.73 upbm affinity estimate (log intensity, higher = more binding, comparable within an allelic series); with ALX3 [8] it was 7.8 upbm affinity estimate (log intensity, higher = more binding, comparable within an allelic series); with ALX3 [9], 7.65 upbm affinity estimate (log intensity, higher = more binding, comparable within an allelic series); with ALX3 [10], 7.66 upbm affinity estimate (log intensity, higher = more binding, comparable within an allelic series); in the assay with ALX3 [11], 7.72 upbm affinity estimate (log intensity, higher = more binding, comparable within an allelic series).
On to GATTAAGA, for which the binding signal in the assay with CRX was 12.7 upbm affinity estimate (log intensity, higher = more binding, comparable within an allelic series).
GGGGGACC: the binding signal is 8.9 upbm affinity estimate (log intensity, higher = more binding, comparable within an allelic series) with NKX2-6 [1]; 9.01 upbm affinity estimate (log intensity, higher = more binding, comparable within an allelic series) in the assay with NKX2-6 [4]; 8.91 upbm affinity estimate (log intensity, higher = more binding, comparable within an allelic series) with NKX2-6 [5].
In the case of CGCGGGCC, the binding signal in the assay with NKX2-6 [1] was 9.38 upbm affinity estimate (log intensity, higher = more binding, comparable within an allelic series); with ALX1 [12], 6.41 upbm affinity estimate (log intensity, higher = more binding, comparable within an allelic series); with ALX1 [13], 6.28 upbm affinity estimate (log intensity, higher = more binding, comparable within an allelic series); in the assay with NKX3-2 [2] it was 10.4 upbm affinity estimate (log intensity, higher = more binding, comparable within an allelic series); with ALX1 [14], 6.3 upbm affinity estimate (log intensity, higher = more binding, comparable within an allelic series); with NKX3-2 [3], 10.4 upbm affinity estimate (log intensity, higher = more binding, comparable within an allelic series).
Consider CATGGTAA, for which the binding signal is 10.9 upbm affinity estimate (log intensity, higher = more binding, comparable within an allelic series) with HOXC9 [6] and 11 upbm affinity estimate (log intensity, higher = more binding, comparable within an allelic series) with HOXC9 [15].
Turning to CCGTGGGA, the binding signal is 9.37 upbm affinity estimate (log intensity, higher = more binding, comparable within an allelic series) with NKX2-6 [1]; 6.49 upbm affinity estimate (log intensity, higher = more binding, comparable within an allelic series) with ALX1 [12]; 6.42 upbm affinity estimate (log intensity, higher = more binding, comparable within an allelic series) with ALX1 [13]; 6.53 upbm affinity estimate (log intensity, higher = more binding, comparable within an allelic series) with ALX1 [14].
AAGGCCCA: the binding signal was 9.71 upbm affinity estimate (log intensity, higher = more binding, comparable within an allelic series) with NKX2-6 [1]; 10.7 upbm affinity estimate (log intensity, higher = more binding, comparable within an allelic series) in the assay with NKX3-2 [2]; 10.7 upbm affinity estimate (log intensity, higher = more binding, comparable within an allelic series) with NKX3-2 [3].
As to GAACATTC, the binding signal in the assay with HOXC9 [6] was 10.5 upbm affinity estimate (log intensity, higher = more binding, comparable within an allelic series).
With TACACTCA, the binding signal with NKX2-6 [1] is 11.1 upbm affinity estimate (log intensity, higher = more binding, comparable within an allelic series); in the assay with NKX3-2 [2] it was 11.9 upbm affinity estimate (log intensity, higher = more binding, comparable within an allelic series); with NKX3-2 [3], 12 upbm affinity estimate (log intensity, higher = more binding, comparable within an allelic series).
As for GATGATTA, in the assay with MSX2, the binding signal was 11.1 upbm affinity estimate (log intensity, higher = more binding, comparable within an allelic series).
With ATCACTTA, the binding signal in the assay with NKX2-6 [1] was 11.6 upbm affinity estimate (log intensity, higher = more binding, comparable within an allelic series); in the assay with NKX2-6 [4], 13.3 upbm affinity estimate (log intensity, higher = more binding, comparable within an allelic series); with NKX2-6 [5], 10.4 upbm affinity estimate (log intensity, higher = more binding, comparable within an allelic series).
As to ATTGCGCA, the binding signal with HOXC9 [6] is 10.8 upbm affinity estimate (log intensity, higher = more binding, comparable within an allelic series); with HOXC9 [16] it was 10.1 upbm affinity estimate (log intensity, higher = more binding, comparable within an allelic series).
For GACCCGAC, the binding signal is 9.44 upbm affinity estimate (log intensity, higher = more binding, comparable within an allelic series) with NKX2-6 [1]; 10.7 upbm affinity estimate (log intensity, higher = more binding, comparable within an allelic series) with NKX3-2 [2]; 10.7 upbm affinity estimate (log intensity, higher = more binding, comparable within an allelic series) with NKX3-2 [3].
With ACCTGGTG, the binding signal with NKX2-6 [1] was 9.61 upbm affinity estimate (log intensity, higher = more binding, comparable within an allelic series); with PROP1 [17] it was 6.8 upbm affinity estimate (log intensity, higher = more binding, comparable within an allelic series); in the assay with PROP1 [18], 6.74 upbm affinity estimate (log intensity, higher = more binding, comparable within an allelic series); with PROP1 [19], 6.77 upbm affinity estimate (log intensity, higher = more binding, comparable within an allelic series).
